COUP-TFII inh: NR2F2 (human) inhibition, primary screen; 370,000 tested, 0.7% active; HEK293T NGFI-A luciferase reporter, luminescence; P24468; AID 686940; inhibition, % at 8.6 µM;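 active = inhibition above a per-plate cutoff, mean inhibition of test wells between control levels plus 3 SD, cut at about 38% in these data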;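 note: cells cotransfected with COUP-TFII expression vector driving the NGFI-A reporter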
SRC2 inh: human SRC2 (NCOA2) inhibition | Q15596 | HEK293 GAL4-SRC2 luciferase reporter, luminescence | inhibition, % at 9 µM | 370,000 tested, 0.17% active | AID 651957;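 active = inhibition above the mean inhibition of all tested compounds plus 3 SD, set per campaign, cut at about 52% in these data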
NCOA1 inh: human NCOA1 inhibition. inhibition, % at 3.6 µM. HEK293 GAL4-SRC1 luciferase reporter, luminescence. Q15788. AID 588354. 360,000 tested, 0.12% active;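 active = inhibition above the campaign mean plus 3 SD, with each screening campaign given its own cutoff, cut at about 60% in these data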
NR5A2 inv ag: NR5A2 inverse agonism in reporter assay; inhibition, % at 3.6 µM; 360,000 tested, 0.13% active; HEK293T StAR-luciferase reporter, LRH-1 transfected, 24 h; O00482;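 active = inhibition above the mean inhibition of all tested compounds plus 3 SD, cut at about 73% in these data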
SRC3 inh: inhibitors of human steroid receptor coactivator 3 (SRC3); Q9Y6Q9; HEK293 GAL4-SRC3 luciferase reporter, luminescence; inhibition, % at 3.6 µM; 360,000 tested, 0.17% active; AID 588352;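 active = inhibition above a per-campaign cutoff, the mean of all compounds plus 3 SD, cut at about 60% in these data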;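 note: higher means less SRC3-driven luciferase light from the GAL4 reporter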
Gli-Sufu block: antagonists of Gli-Sufu signaling | Sufu-KO-LIGHT fibroblasts, Gli luciferase reporter luminescence | inhibition, % at 5 µM | 340,000 tested, 0.74% active | AID 588413;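 active = inhibition above about 55%, limit read from the data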
Gli antag conf: Gli-SUFU antagonism confirmation, single concentration. 2,500 tested, 40% active. shares compounds with Gli-Sufu block. inhibition, % at 5 µM. Sufu-KO-LIGHT cells, Gli luciferase reporter, luminescence. AID 602428;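 active = mean inhibition at 5 µM reaching about 45%, limit read from the data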
SufuKO cytotox: cytotoxicity counter-screen for Gli-SUFU antagonists | shares compounds with Gli-Sufu block | Sufu-KO-LIGHT cells cytotoxicity, ATP luminescence | cytotoxicity, % at 5 µM | 2,500 tested, 32% active;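 active = mean cytotoxicity at 5 µM above about 25%, limit read from the data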;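 note: cells exposed to compound overnight for roughly 16 to 18 hours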
Wnt3a cs: Wnt3a reporter inhibition counter-screen; shares compounds with Gli-Sufu block; Wnt-LIGHT cells, Wnt3a-driven luciferase reporter, luminescence; 2,500 tested, 20% active; inhibition, % at 6.25 µM;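 active = mean inhibition above about 25%, limit read from the data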
Of the large screens only hits and unclear results are named; the others gave an inactive call (follow-up assays come after a bar, where shown). Most compounds without a hit are left out; they make up all but 1.3% or so of the library.

CCOC(=O)N1CCN(C(=O)c2ccc3c(=O)n(-c4ccccc4F)c(=S)[nH]c3c2)CC1	none
NC(=O)c1ncn([C@@H]2O[C@H](C(=O)N[C@H](Cc3ccccc3)C(=O)N3CCN(c4ccc(Cl)cn4)CC3)[C@@H](O)[C@H]2O)n1	none (no result: NCOA1 inh, NR5A2 inv ag, SRC3 inh, Gli-Sufu block)
COC(=O)c1cc(S(=O)(=O)N2CCN(c3ccc(C(C)=O)cc3)CC2)c[nH]1	Gli-Sufu block 62 | Gli antag conf inactive | SufuKO cytotox inactive | Wnt3a cs inactive
O=C(Nc1ccccc1Oc1cccnc1)C1CCCN(Cc2ccccc2O)C1 (stereo not drawn)	none | Gli antag conf inactive | SufuKO cytotox 28 | Wnt3a cs inactive
O=C(O)CC1(CC(=O)Nc2cccc(C(=O)O)c2)CCCC1	none
N#CCSc1nnc(-c2ccc(S(=O)(=O)N3CCOCC3)cc2)n1CC1CCCO1 (stereo not drawn)	Gli-Sufu block 94 | Gli antag conf inactive | SufuKO cytotox inactive | Wnt3a cs inactive
CCCCCCCCCCCCCCC[C@@H](O)[C@@H](N)CO	none
C=CCN(C(=O)Cn1nc(C)n2c(cc3cc(C)ccc32)c1=O)c1ccccc1	Gli-Sufu block 63.4 | Gli antag conf inactive | SufuKO cytotox inactive | Wnt3a cs inactive
Clc1ccc(-c2c[n+](Cc3ccc(Br)cc3)c3n2CCCCC3)cc1	none
O=C(OCC#CCSc1nnc(-c2cccs2)o1)c1ccc(F)cc1	none (no result: SRC2 inh, NCOA1 inh, NR5A2 inv ag, SRC3 inh, Gli-Sufu block)
CC(=O)Nc1ccc(NC(=O)c2csc([C@H]3C[C@H](O)[C@@H](CO)O3)n2)cc1	none (no result: Gli-Sufu block)
O=C(Nc1cccc(C(F)(F)F)c1)c1cccc2c(-c3cccnc3)coc12	none (no result: COUP-TFII inh, SRC2 inh, Gli-Sufu block)
O=c1c2ccccc2c2ccccc2c(=O)n1Cc1cccnc1	Gli-Sufu block 59.0 | Gli antag conf inactive | SufuKO cytotox inactive | Wnt3a cs inactive
Cc1[nH]c(=O)[nH]c(=O)c1CSc1nnc([C@@H](NC(=O)OC(C)(C)C)C(C)C)o1	none
COc1ccc(N2CCN(C3CC(=O)N(C)C3=O)CC2)cc1 (stereo not drawn)	Gli-Sufu block 67 | Gli antag conf inactive | SufuKO cytotox inactive | Wnt3a cs inactive
Cn1c(NC2=NC3(CCCC3)C3=C(CCCC3=O)N2)nc2ccccc21	none (no result: SRC2 inh, NCOA1 inh, NR5A2 inv ag, SRC3 inh, Gli-Sufu block)
Clc1ccc(Cn2ncc3c(N4CCCCC4)ncnc32)cc1	none
COc1cc2c(c(OC)c1OC)-c1ccc(N(C)CC(OC)OC)c(=O)cc1[C@@H](NC(C)=O)CC2	Gli-Sufu block 57 | Gli antag conf 58 | SufuKO cytotox 34 | Wnt3a cs inactive
CC1CN(C(=O)c2cccc(S(=O)(=O)N3CCN(c4ccc(F)cc4)CC3)c2)CC(C)O1 (stereo not drawn)	none
Cc1cnc(NC(=O)CSc2ccc(Cl)cc2)s1	none
Cc1nn(-c2ccccc2)nc1C(=O)Nc1ccccc1C(=O)NCC1CC1	none (no result: NCOA1 inh, NR5A2 inv ag, SRC3 inh, Gli-Sufu block)
O=Cc1cc([B-](F)(F)F)cs1	none (no result: NCOA1 inh, NR5A2 inv ag, SRC3 inh, Gli-Sufu block)
O=C(O)c1cc(-c2ccc(-c3ccc(F)cc3)o2)nc2ccccc12	none
Cc1cc(C)cc(NS(=O)(=O)c2ccc(-c3cnc(C4CC4)o3)cc2)c1	Gli-Sufu block 55 | Gli antag conf 51 | SufuKO cytotox 57 | Wnt3a cs inactive
COc1cc(C=O)c(-c2c(C=O)cc(OC)c3c2OCO3)c2c1OCO2	Gli-Sufu block 63.1 | Gli antag conf inactive | SufuKO cytotox inactive | Wnt3a cs inactive
C[C@H]1CN([C@@H](C)CO)C(=O)CCCn2nncc2CO[C@@H]1CN(C)S(=O)(=O)c1cccs1	none (no result: NCOA1 inh, NR5A2 inv ag, SRC3 inh, Gli-Sufu block)
Cc1ccc(-c2nnc(N3CCC(C)CC3)c3ccccc23)cc1C	none | Gli antag conf inactive | SufuKO cytotox inactive | Wnt3a cs 27
Cc1ccc(-c2nc(-c3ccccc3)no2)c(Cl)c1	Gli-Sufu block 67 | Gli antag conf 69 | SufuKO cytotox 80 | Wnt3a cs 103
O=C(N[C@@H](Cc1ccccc1)C(=O)NCP(=O)(O)OC(Cc1ccccc1)C(=O)O)OCc1ccccc1 (stereo partly drawn)	none (no result: SRC2 inh, NCOA1 inh, NR5A2 inv ag, SRC3 inh, Gli-Sufu block)
